According to PubChem BioAssay AID753 (Emory University Molecular Libraries Screening Center, 2007):
The list shows a part of the results. Records with an inconclusive call do not appear. The source made the active and inactive calls.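 How the source made its calls: active means percent of control activity at or below 60%; inconclusive means HPLC trace unusable from injection failure or solvent front hiding peaks; inactive means the rest, plus ubiquitin peak ratio over a set limit.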

target: Ubiquitin carboxyl-terminal hydrolase BAP1 (Homo sapiens) (UniProt Q92560); assay: BAP1 deubiquitinase inhibitors, hit retest, confirmation, orthogonal assay, biochemical, Ub-ethyl ester substrate, HPLC readout (AID 753); conditions: purified BAP1, Ub-ethyl ester hydrolysis; at 20 µM, stronger effect = lower value
Sequence (Q92560 whole entry, looked up): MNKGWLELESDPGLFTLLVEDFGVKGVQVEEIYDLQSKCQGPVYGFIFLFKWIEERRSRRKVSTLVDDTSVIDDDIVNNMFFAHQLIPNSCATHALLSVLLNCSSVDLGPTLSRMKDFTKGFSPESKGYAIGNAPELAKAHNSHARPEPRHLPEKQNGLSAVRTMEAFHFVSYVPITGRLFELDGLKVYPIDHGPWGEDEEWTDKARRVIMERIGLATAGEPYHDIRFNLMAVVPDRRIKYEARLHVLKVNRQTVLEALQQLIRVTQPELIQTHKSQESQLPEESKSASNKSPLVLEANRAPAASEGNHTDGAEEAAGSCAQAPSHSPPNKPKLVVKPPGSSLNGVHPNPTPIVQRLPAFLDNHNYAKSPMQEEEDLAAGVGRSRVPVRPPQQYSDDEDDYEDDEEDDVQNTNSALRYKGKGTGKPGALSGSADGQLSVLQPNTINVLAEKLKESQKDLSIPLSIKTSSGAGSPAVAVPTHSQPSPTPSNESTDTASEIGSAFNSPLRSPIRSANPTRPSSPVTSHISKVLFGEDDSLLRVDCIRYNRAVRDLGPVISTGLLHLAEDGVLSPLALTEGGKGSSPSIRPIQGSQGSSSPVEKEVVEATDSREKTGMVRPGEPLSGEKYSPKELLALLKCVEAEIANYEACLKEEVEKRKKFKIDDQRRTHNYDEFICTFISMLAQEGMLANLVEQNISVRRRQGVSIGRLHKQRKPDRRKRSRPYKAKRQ

% of control activity, inactive:
CCC(c1nnnn1C1CCCC1)N(Cc1cccs1)Cc1cc2cccc(C)c2[nH]c1=O (configuration not stated) 99.7%
C=CCn1c2ccccc2c2nnc(SC(CC)C(=O)Nc3nc(C)c(C(=O)OCC)s3)nc21 (configuration not stated) 73.6%
N#Cc1c(/N=C/N2CCCC2)oc(-c2ccccc2)c1-c1ccccc1 111%
Fc1ccc2nc(Nc3nc4c(s3)CCCC4)sc2c1 142%
Fc1ccc(-c2ccc(-c3nn4c(-c5ccco5)nnc4s3)o2)cc1 106%
O=c1c2ccccc2nc(CSc2nnnn2-c2ccccc2)n1-c1ccccc1 83.3%

outcome, inactive:
CCOc1ccc(CN(Cc2ccco2)C(c2cccs2)c2nnnn2C(C)(C)C)cc1 (configuration not stated)
